Assay outcomes deposited in PubChem by several laboratories.
The list is not random: actives were taken first. Their share in the collection is about 4.7%.
tim10-1 inh: inhibits growth of tim10-1 mutant yeast; S. cerevisiae tim10-1 ts strain growth, BacTiter-Glo, 24 h; inhibition, % at 20 µM; 2.2% of 330,000 active; AID 463190;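 active = inhibition of at least 40%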;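 also: mutant grown at 25 °C; 0% = DMSO wells with yeast and 100% = wells holding no yeast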
SKKanGAS inh: inhibitors of SKKanGAS S. pyogenes growth in kanamycin (SK-promoter or general growth effect); BacTiter-Glo, 6 h; inhibition, % at 7.5 µM; 1.3% of 300,000 active;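 active = mean replicate score, as percent of positive control median, at least 50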;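 also: strain carries kanamycin resistance gene driven by streptokinase promoter and grows in 40 µg/ml kanamycin; loss of luminescence reflects streptokinase promoter inhibition or plain growth inhibition; 0% = median of DMSO wells and 100% = positive control at its reference dose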
TIM10 inh: growth inhibitors of TIM10 yeast strain. 1.4% of 330,000 active. inhibition, % at 10 µM. AID 463195. S. cerevisiae TIM10 strain growth, BacTiter-Glo luminescence, 24 h;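 active = inhibition of 40% or more at the single tested concentration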;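 also: wild-type TIM10 isogenic control strain grown at permissive 25 °C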
PfHsp90 set2: reduces growth (ATP signal) of yeast expressing P. falciparum Hsp90; 0.32% of 310,000 active; inhibition, % at 9.4 µM; AID 504621; S. cerevisiae expressing PfHsp90, BacTiter-Glo ATP, 48 h; yeast lacking PDR1 and PDR3 efflux regulators;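 active = every replicate shows inhibition above about 80%, whatever the replicate mean, limit read from the data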;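 also: 0% = DMSO neutral controls and 100% = 20 µM radicicol positive controls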
tim23-1 inh: growth inhibitors of tim23-1 mutant yeast; AID 463212; S. cerevisiae tim23-1 growth, BacTiter-Glo luminescence, 24 h; inhibition, % at 20 µM; 1.3% of 330,000 active;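 active = growth inhibition of the mutant yeast at or above 50%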;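 also: temperature-sensitive mutant grown at 25 °C; plate controls were DMSO-treated mutant yeast for no effect and medium wells lacking yeast for full effect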
ATG4B inhibitor: inhibitors of human ATG4B cysteine protease; Q9Y4P1; 0.51% of 340,000 active; ATG4B cleavage of LC3-PLA2, NBD-HPC fluorescence, 1 h; AID 504462; inhibition, % at 8.33 µM; in the data active = inhibition above about 40%
Target sequence (Q9Y4P1 whole entry, looked up): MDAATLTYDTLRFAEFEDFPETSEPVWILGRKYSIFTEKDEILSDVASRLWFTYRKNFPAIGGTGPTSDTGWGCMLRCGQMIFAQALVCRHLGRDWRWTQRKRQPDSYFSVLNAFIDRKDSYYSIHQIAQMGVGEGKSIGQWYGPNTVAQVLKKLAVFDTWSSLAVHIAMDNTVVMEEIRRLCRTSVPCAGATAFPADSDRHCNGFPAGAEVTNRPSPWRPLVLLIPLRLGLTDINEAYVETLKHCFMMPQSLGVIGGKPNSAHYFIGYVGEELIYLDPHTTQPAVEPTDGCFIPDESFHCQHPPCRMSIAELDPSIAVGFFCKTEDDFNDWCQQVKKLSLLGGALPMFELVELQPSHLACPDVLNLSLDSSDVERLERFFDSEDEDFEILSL
ATG4B confirm: ATG4B (human) inhibition, single-dose confirmed. 92% of 320 active. ATG4B protease fluorescent substrate cleavage assay. shares compounds with ATG4B inhibitor. inhibition, % at 8.33 µM; in the data active = inhibition above about 39%
PLA2 counter: counter-screen for ATG4B inhibitors: human phospholipase A2. 66% of 1,600 active. inhibition, % at 8.33 µM. purified PLA2, NBD-C6-HPC fluorescence, 45 min. shares compounds with ATG4B inhibitor; in the data active = inhibition above about 50%
Target sequence (P04054 whole entry, looked up): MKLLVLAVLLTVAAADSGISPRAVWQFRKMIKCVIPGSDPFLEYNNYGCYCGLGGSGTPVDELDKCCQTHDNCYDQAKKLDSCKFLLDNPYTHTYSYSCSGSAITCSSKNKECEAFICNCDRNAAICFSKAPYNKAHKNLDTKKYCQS
Numbers without * were called inactive; . = no result shown.

SMILES	tim10-1 inh	SKKanGAS inh	TIM10 inh	PfHsp90 set2	tim23-1 inh	ATG4B inhibitor	PLA2 counter	others
O=C1NC(=S)S/C1=C\c1cc2ccccc2nc1N1CCCCC1	6	41	36	108*	38	65*	79*
CCOC(=O)c1c(/N=C/C2=C(O)CC(C)(C)CC2=O)sc(C)c1C	4	-6	12	6	31	62*	16	ATG4B confirm=69*
CCOC(=O)N1CCN(C(=O)Nc2ccc3nc(C)sc3c2)CC1	-3	5	6	-8	-4	-13	.
CCc1ccc(C(CNC(=O)c2ccc3c(=O)n(-c4ccccc4F)c(=S)[nH]c3c2)N(C)C)cc1 (stereo unspecified)	14	6	1	-14	2	70*	83*
CC(=O)Nc1ccc(N=Cc2c(O)ccc3ccccc23)cc1	-1	14	3	1	49	-8	.
O=C(NNc1nc2c(F)cccc2s1)c1cc(=O)c2ccccc2o1	26	29	-22	-48	19	3	.
C=CCOc1ccccc1CN1CCC(n2nccc2NC(=O)C2CC2)CC1	16	4	3	-7	3	-4	.
CCOc1ccc2nc(SCC(=O)NC3CCCc4ccccc43)sc2c1 (stereo unspecified)	1	-3	-20	13	4	50*	44
Cc1ccc(C(=O)Oc2cccc(NC(=O)c3ccccc3)c2)cc1C	17	-15	11	4	31	49*	59*
O=C(O)CC/C(=C\c1cccc(NC(=O)c2ccccc2Cl)c1)c1nc2ccccc2s1	0	38	7	-28	21	43*	62*
COc1ccc(C2(CNC(=O)C(=O)Nc3ccc(C)cc3)CCOCC2)cc1	5	-3	13	-1	17	-9	.
COc1ccc2cc(C#N)c(Cl)nc2c1	1	8	1	2	0	3	.
CCOCCCNC(=O)C1CCCN1C(=O)Nc1ccccc1[N+](=O)[O-] (stereo unspecified)	11	-6	-9	8	5	0	.
N#CC1=C(S)N(c2ccccc2)C(c2ccc(-c3ccccc3Cl)o2)NC1=O (stereo unspecified)	15	5	3	2	18	66*	74*
O=C(c1cc(-c2ccco2)on1)N1CCCc2ccccc21	12	5	10	-15	17	63*	49
NC(=O)COc1ccc(Nc2nnc(-c3ccc(O)cc3)c3ccccc23)cc1	-13	6	1	-36	7	57*	69*
Cc1ccc(CS(=O)Cc2ccc(C(=O)NCc3ccccc3Br)o2)cc1 (stereo unspecified)	9	-10	-3	3	10	63*	69*
CCN1CCSc2ccc(C(=O)NCc3ccccc3C)cc21	26	-2	6	-2	33	44*	59*
O=C(CN(c1cccc(C(F)(F)F)c1)S(=O)(=O)c1ccc(Cl)c([N+](=O)[O-])c1)NCc1ccccc1Cl	-7	22	-4	-41	-33	54*	53*
CN1C(=O)CSc2ccc(NC(=O)NCc3ccc(F)cc3)cc21	2	11	8	6	6	64*	79*
N#Cc1cc(-c2ccccc2)nc(NN)n1	29	-3	23	0	30	-1	.
COc1ccc(C2OC(=O)c3ccccc3S2)cc1 (stereo unspecified)	27	3	11	25	43	54*	54*
COc1ccc(N2C(=O)CSC2c2ccc(F)cc2)cc1 (stereo unspecified)	15	0	-2	20	4	4	.
O=C(CSc1nc2ccccc2c(=O)n1-c1ccc(Cl)cc1)N/N=C/C=C/c1ccccc1[N+](=O)[O-]	20	4	16	-135	17	54*	17	ATG4B confirm=72*
Cc1[nH]n(-c2ccccc2)c(=O)c1C(c1ccc(C(=O)O)cc1)c1c(C)[nH]n(-c2ccccc2)c1=O	8	-3	14	-11	24	6	.
SMILES	tim10-1 inh	SKKanGAS inh	TIM10 inh	PfHsp90 set2	tim23-1 inh	ATG4B inhibitor	PLA2 counter	others
CC(Sc1ncnc2sc(-c3ccccc3)cc12)C(N)=O (stereo unspecified)	14	14	8	-6	28	48*	62*
Cn1c2ccccc2c(=O)c2cc(C#Cc3ccsc3)ccc21	0	9	-8	-36	-14	-5	.
CNC(=O)c1c(NC(=O)C(C)C)sc2c1CCC2	15	7	13	7	17	3	.
CS(=O)(=O)N1CCN(C(=O)CCc2ccccc2)CC1	-9	-2	2	-17	2	-6	.
CC(Sc1nnc(-c2ccco2)n1C)C(=O)N(C)C1CCCCC1 (stereo unspecified)	-19	5	3	-18	-5	2	.
O=C(C1=C(c2ccccc2)C(=O)c2ccccc2C1=O)c1ccccc1	.	13	.	-28	.	45*	51*
CC1(C)Cc2ccccc2-c2nnc(SCC(=O)Nc3nc4ccccc4s3)n21	16	21	-2	-15	13	42*	51*
O=C(NCCC1=CCCCC1)Nc1ccc2nsnc2c1	24	14	18	8	41	46*	50
Cc1cc(-c2nnc(CCC(=O)NC(C)c3ccccc3Cl)o2)no1 (stereo unspecified)	7	5	13	18	11	6	.
O=C(O)c1cc(N/N=C2/CC(c3ccccc3)Oc3ccccc32)ccc1Cl (stereo unspecified)	16	8	14	20	-1	49*	40	ATG4B confirm=59*
CC(C)C(Cl)=NOC(=O)Nc1ccc(F)cc1	.	.	.	-9	.	0	.
CCC(NC(=S)NCc1ccc(F)cc1)c1ccc(C(C)C)cc1 (stereo unspecified)	32	40	24	-74	30	54*	77*
CCCOc1ccc(N2CC(C(=O)Nc3ccccc3C(=O)NC)CC2=O)cc1 (stereo unspecified)	4	4	1	.	-2	-8	.
O=C(CSc1nnc(-c2cc3ccccc3cc2O)n1Cc1ccco1)N1CCc2ccccc2C1	21	19	20	.	27	41*	54*
CC1(C)CC(=O)C2=C(C1)OC(N)=C(C#N)C2c1ccccc1OC(=O)N1CCOCC1 (stereo unspecified)	-8	6	-12	-29	-3	-4	.
CCN(CC)c1ccc(N2C(=O)CSC2=S)cc1	14	16	-1	15	31	66*	63*
CC(C)NC(=O)CC(=O)N/N=C/c1ccc(Br)cc1	2	1	3	8	11	-6	.
CC12CCCc3c(O)cc(=O)n(c31)-c1ccccc12 (stereo unspecified)	23	-7	12	-22	15	-5	.
